# Experimental data taken from PubChem BioAssay AID588856 (National Center for Advancing Translational Sciences (NCATS), 2011).
# Out of some 410,000 compounds screened, about 3,100 (0.76%) were called active. Entries that show only a call come without a potency. Calls follow the shape of the dose curve; as a rule, active = well fitted cell-killing curve with a large enough effect; inactive = no such curve, though single readings can be large or run the other way. Only a selection was taken, and actives are over-represented in it overall.
# Test: qHTS for Inhibitors of TGF-b: Cytotox Counterscreen
# Conditions: HepG2 CAGA-GFP viability, ATP luminescence, 18 h; series mostly up to 46.1 µM
# Method in brief: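 CellTiter-Glo luminescence gave cytotoxicity after 18 hours at 37 degrees C. The cells were HepG2 CAGA-GFP in 1% FBS DMEM, stimulated with 500 pg/mL TGF-beta after compound addition. %Activity was normalised to no-cell wells (complete cell-killing) and DMSO (no toxicity), and curves were fitted and classified.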
# Potency is read from the fitted curve at half-maximal effect.
row,Compound,Potency
1,COc1ccc(-c2nc3cnccn3c2NC(C)(C)CC(C)(C)C)cc1O,inactive
2,CCOC(=O)[C@H]1[C@H]2COc3cc(OC)ccc3[C@@H]2N2C(=O)N(c3ccc(Br)cc3)C(=O)[C@@]12C,inactive
3,COCCCn1c(=O)/c(=C/c2ccccc2OC(C)C)s/c1=C(\C#N)C(=O)Nc1ccc(C(=O)O)cc1,12.6 µM (active)
4,COc1ccc(CCC(=O)NCCc2csc(-c3ccc(Cl)cc3)n2)cc1,inactive
5,Cc1cc(C)cc(OC(C)C(=O)Nc2nc3c(s2)CCCC3)c1 (stereo not given),inactive
6,O=C(Nc1ccc(F)cc1F)c1ccc2c(=O)n3c(nc2c1)CCCCC3,inactive
7,CC(C)NC(=O)C1CCC(Cn2c(=O)c3sccc3n(Cc3ccc(F)cc3)c2=O)CC1 (stereo not given),inactive
8,Cc1ccc(-c2cnc(C(O)c3cc(Cl)cc(Cl)c3)[nH]2)cc1 (stereo not given),inactive
9,CCOc1ccccc1N(CC)C(=O)c1cc2ccc3cccnc3c2[nH]1,12.6 µM (active)
10,Cn1cc(C(=O)c2ccc(Cl)cc2Cl)cc1C(=O)NN,inactive
11,CCOc1ccccc1NC(=O)CN1CCCN(Cc2cccc(Cl)c2)S1(=O)=O,inactive
12,O=[N+]([O-])c1c(NCCO)cc(Sc2nc3ccccc3s2)c2nonc12,15.8 µM (active)
13,CCn1c(=O)c2cc(C(=O)NCCc3ccc(Cl)cc3)sc2c2ccccc21,inactive
14,Cc1cccc(Nc2nc(C)nc(N)c2S(=O)(=O)c2ccccc2)c1,inactive
15,CC(=O)c1ccc[n+](C(C)CCC(C)[n+]2cccc(C(C)=O)c2)c1 (stereo not given),inactive
16,O=C(Nc1ccc(S(=O)(=O)N2CCC(c3nc4ccccc4s3)CC2)cc1)c1ccccc1F,inactive
17,COc1ccc(CS(=O)/C(Cl)=C(/Cl)C(=O)Nc2ccc(OC)nc2)cc1 (stereo not given),14.1 µM (active)
18,O=C(C1CCC(Cn2c(=O)c3sccc3n(Cc3ccccc3F)c2=O)CC1)N1CCCCC1 (stereo not given),inactive
19,O=C(/C(=C/c1cccc(Cl)c1)c1nc2ccccc2[nH]1)c1ccccc1,2.82 µM (active)
20,CCCN(CCC)CCCNC(=O)Cn1ncc2c3ccccc3n(Cc3ccccc3)c2c1=O,inactive
21,COc1ccc(-c2onc(C)c2C)cc1S(=O)(=O)NCCc1ccccc1,inactive
22,CNC[C@H](CC1CCCCC1)NC[C@H](NCCC1CCCC1)[C@H](C)O,15.8 µM (active)
23,CNC(=O)[C@]1(C(F)(F)F)C[C@H](CCc2ccccc2)CCCO1,inactive
24,COc1cccc(CNC(=O)c2ccc3c(c2)N(Cc2ccc(C(F)(F)F)cc2)C(=O)c2ccccc2S3)c1OC,inactive
25,Cc1ccccc1CN1CCC(CNC(=O)c2c(C)oc3ncnc(N4CCCCC4)c23)CC1,inactive
